Experimental data taken from PubChem BioAssay (Tox21).
Inconclusive results are not listed. The source made the active and inactive calls. The call rests on the fitted dose curve; in most records, active means well fitted curve in the direction sought with a large enough effect in the repeat runs; inconclusive means weak or mixed curves; inactive means no such curve, though single readings can be large; an effect the other way counts as inactive or inconclusive.

Tests used:
[1] = Caspase-3/7 induction in HepG2 cells by small molecules, qHTS assay (AID 1346978); further: nearly all actives have a fitted effect of over 15% in size
Summary of the method: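 Wild-type HepG2 cells (2,000/well) were settled 5 h at 37 C, 5% CO2, then exposed to compounds in DMSO for 17 h. Caspase-3/7 activity was read by luminescence 30 min after adding Caspase-Glo 3/7 reagent at room temperature.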

[2] = Caspase-3/7 induction in CHO-K1 cells by small molecules, qHTS cell viability counter screen (AID 1346979); further: nearly all actives have a fitted effect of over 35% in size
Summary of the method: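 Cytotoxicity counter screen: CellTiter-Fluor added to compound-treated wild-type CHO-K1 cells at 16 h (37C, 5% CO2), fluorescence measured 1 h later; same wells as caspase-3/7 measurement.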

[3] = Caspase-3/7 induction in CHO-K1 cells by small molecules, qHTS assay (AID 1346980); further: nearly all actives have a fitted effect of over 15% in size
Summary of the method: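 Wild-type cells were seeded at 1,500 per well and settled 5 hr at 37 C, 5% CO2, then exposed to DMSO-dissolved compounds for 17 hr. Caspase-Glo 3/7 reagent was added, and luminescence was read after 30min at room temperature.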

[4] = Caspase-3/7 induction in HepG2 cells by small molecules, qHTS cell viability counter screen (AID 1346981); further: series mostly up to about 92 µM; nearly all actives have a fitted effect of over 30% in size
Summary of the method: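 Treatment of HepG2 cells with DMSO-delivered compounds ran 16 hr at 37 C following a 5-hr pre-incubation of 2,000 cells/well. CellTiter-Fluor fluorescence, read after 1 hr, served as the viability measure in a qHTS format.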

[5] = target: Nuclear receptor subfamily 1 group I member 2 (Homo sapiens) (UniProt O75469); assay: Human pregnane X receptor (PXR) small molecule agonists, qHTS assay (AID 1346982); further: nearly all actives have a fitted effect of over 35% in size; further: potency means the concentration at half of the fitted maximal effect
Sequence of Nuclear receptor subfamily 1 group I member 2 (Homo sapiens) (O75469 whole entry, looked up): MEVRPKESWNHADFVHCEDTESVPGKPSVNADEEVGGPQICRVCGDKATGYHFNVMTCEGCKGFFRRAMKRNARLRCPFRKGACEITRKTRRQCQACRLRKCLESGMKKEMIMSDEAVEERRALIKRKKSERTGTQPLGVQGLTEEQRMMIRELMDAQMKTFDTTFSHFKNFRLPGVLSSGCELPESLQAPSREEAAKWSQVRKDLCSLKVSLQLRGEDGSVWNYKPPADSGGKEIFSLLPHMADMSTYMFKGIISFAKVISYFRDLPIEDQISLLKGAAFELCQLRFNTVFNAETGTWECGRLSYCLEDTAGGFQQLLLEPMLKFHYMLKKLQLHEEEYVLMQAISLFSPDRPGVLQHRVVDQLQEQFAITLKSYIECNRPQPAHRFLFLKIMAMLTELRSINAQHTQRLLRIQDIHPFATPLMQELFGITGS
Summary of the method: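 Stable HepG2 line reporting PXR-mediated CYP3A4 expression via luciferase. Treatment: 24 hr with compounds in DMSO at 37 C. Detection: ONE-Glo luminescence.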

[6] = target: Cytochrome P450 2D6 (Homo sapiens) (UniProt P10635); assay: Cytochrome P450 Family 2 Subfamily D Member 6 (CYP2D6) small molecule antagonists: luciferase reporter qHTS assay (AID 1671196); further: nearly all actives have a fitted effect of over 50% in size; further: potency means the concentration at half of the fitted maximal effect
Sequence of Cytochrome P450 2D6 (Homo sapiens) (P10635 whole entry, looked up): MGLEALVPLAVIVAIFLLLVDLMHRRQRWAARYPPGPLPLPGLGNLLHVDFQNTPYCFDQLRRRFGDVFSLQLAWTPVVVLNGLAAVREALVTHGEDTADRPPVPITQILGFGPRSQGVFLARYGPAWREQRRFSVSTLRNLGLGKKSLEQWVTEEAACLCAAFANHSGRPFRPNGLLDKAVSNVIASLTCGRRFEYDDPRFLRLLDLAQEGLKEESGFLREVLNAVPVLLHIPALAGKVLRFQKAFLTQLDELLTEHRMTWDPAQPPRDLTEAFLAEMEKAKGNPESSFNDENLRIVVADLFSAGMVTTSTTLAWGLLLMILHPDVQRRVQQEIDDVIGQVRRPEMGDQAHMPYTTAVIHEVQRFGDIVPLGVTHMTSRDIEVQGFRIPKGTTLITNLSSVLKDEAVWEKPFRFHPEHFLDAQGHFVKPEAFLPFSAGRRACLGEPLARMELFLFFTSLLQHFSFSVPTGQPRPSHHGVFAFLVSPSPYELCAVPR
Summary of the method: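 Chemicals tested for interference with CYP2D6 activity; proluciferin substrate, NADPH regeneration, 1 h at room temperature, luminescent detection.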

[7] = target: Cytochrome P450 2C19 (Homo sapiens) (UniProt P33261); assay: Cytochrome P450 Family 2 Subfamily C Member 19 (CYP2C19) small molecule antagonists: luciferase reporter qHTS assay (AID 1671197); further: nearly all actives have a fitted effect of over 65% in size; further: potency means the concentration at half of the fitted maximal effect
Sequence of Cytochrome P450 2C19 (Homo sapiens) (P33261 whole entry, looked up): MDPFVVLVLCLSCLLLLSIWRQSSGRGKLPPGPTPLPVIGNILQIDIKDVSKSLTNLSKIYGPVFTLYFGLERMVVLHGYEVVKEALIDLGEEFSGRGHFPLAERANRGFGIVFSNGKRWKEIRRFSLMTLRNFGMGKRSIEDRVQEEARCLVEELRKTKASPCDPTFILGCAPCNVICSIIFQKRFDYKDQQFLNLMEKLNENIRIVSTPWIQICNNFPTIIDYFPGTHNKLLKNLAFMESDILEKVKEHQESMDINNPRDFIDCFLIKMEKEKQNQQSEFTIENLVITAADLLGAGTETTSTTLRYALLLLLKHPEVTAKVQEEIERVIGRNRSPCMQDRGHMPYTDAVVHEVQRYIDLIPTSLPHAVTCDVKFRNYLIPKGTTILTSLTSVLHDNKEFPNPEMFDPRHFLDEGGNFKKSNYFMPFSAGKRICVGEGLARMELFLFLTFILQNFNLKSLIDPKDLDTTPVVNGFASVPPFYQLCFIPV
Summary of the method: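 P450-Glo CYP2C19 system: enzyme-substrate mix with compound 10 min at room temperature, then NADPH regeneration solution, 1 h at 37C. Proluciferin-to-luciferin conversion detected by luminescence after 20 min with detection reagent; ketoconazole as positive control.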

[8] = target: Cytochrome P450 2C9 (Homo sapiens) (UniProt P11712); assay: Cytochrome P450 Family 2 Subfamily C Member 9 (CYP2C9) small molecule antagonists: luciferase reporter qHTS assay (AID 1671198); further: nearly all actives have a fitted effect of over 50% in size; further: potency means the concentration at half of the fitted maximal effect
Sequence of Cytochrome P450 2C9 (Homo sapiens) (P11712 whole entry, looked up): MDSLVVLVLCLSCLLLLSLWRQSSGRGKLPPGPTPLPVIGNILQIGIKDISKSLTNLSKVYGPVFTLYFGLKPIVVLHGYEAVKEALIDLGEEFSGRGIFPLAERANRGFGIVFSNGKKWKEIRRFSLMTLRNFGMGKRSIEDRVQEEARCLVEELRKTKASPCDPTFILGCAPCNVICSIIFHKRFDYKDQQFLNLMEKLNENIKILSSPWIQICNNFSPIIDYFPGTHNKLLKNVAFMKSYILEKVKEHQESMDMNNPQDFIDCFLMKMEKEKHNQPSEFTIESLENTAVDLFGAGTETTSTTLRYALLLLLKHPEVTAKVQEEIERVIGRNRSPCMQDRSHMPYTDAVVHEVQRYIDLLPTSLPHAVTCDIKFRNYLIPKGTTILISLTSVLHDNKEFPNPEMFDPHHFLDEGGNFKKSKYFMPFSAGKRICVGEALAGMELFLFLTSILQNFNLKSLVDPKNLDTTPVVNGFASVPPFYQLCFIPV
Summary of the method: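 CYP2C9 activity was measured with a P450-Glo proluciferin substrate. Enzyme–substrate mix was held with compound for 10 min at room temperature, then NADPH regeneration solution was added for 1 h at 37C. Luciferin product was read as luminescence.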

[9] = target: Cytochrome P450 1A2 (Homo sapiens) (UniProt P05177); assay: Cytochrome P450 Family 1 Subfamily A Member 2 (CYP1A2) small molecule antagonists: luciferase reporter qHTS assay (AID 1671199); further: nearly all actives have a fitted effect of over 50% in size; further: potency means the concentration at half of the fitted maximal effect
Sequence of Cytochrome P450 1A2 (Homo sapiens) (P05177 whole entry, looked up): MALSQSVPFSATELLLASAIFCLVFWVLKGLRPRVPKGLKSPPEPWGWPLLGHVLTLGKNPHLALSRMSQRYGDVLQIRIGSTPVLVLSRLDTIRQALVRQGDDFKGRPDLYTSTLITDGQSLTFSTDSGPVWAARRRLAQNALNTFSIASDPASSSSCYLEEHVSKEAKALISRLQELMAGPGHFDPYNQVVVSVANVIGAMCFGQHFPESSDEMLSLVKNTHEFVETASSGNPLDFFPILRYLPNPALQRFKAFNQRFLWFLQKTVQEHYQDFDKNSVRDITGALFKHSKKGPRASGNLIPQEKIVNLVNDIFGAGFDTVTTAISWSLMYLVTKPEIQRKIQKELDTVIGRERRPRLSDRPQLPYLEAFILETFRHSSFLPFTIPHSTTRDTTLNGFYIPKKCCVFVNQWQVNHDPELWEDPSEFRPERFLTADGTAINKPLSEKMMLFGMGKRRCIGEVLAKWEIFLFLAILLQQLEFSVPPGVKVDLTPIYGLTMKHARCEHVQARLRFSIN
Summary of the method: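 Read-out is luminescence from luciferin detection reagent (20 min) proportional to CYP1A2 activity; compounds in DMSO preincubated 10 min with enzyme and proluciferin substrate, then NADPH regeneration solution, 1 h, room temperature.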

[10] = target: Voltage-gated inwardly rectifying potassium channel KCNH2 (Homo sapiens) (UniProt Q12809); assay: Human Ether-a-go-go-Related Gene (hERG) channel small molecule antagonists: fluorescence cell-based qHTS assay (AID 1671200); further: nearly all actives have a fitted effect of over 50% in size; further: potency means the concentration at half of the fitted maximal effect
Sequence of Voltage-gated inwardly rectifying potassium channel KCNH2 (Homo sapiens) (Q12809 whole entry, looked up): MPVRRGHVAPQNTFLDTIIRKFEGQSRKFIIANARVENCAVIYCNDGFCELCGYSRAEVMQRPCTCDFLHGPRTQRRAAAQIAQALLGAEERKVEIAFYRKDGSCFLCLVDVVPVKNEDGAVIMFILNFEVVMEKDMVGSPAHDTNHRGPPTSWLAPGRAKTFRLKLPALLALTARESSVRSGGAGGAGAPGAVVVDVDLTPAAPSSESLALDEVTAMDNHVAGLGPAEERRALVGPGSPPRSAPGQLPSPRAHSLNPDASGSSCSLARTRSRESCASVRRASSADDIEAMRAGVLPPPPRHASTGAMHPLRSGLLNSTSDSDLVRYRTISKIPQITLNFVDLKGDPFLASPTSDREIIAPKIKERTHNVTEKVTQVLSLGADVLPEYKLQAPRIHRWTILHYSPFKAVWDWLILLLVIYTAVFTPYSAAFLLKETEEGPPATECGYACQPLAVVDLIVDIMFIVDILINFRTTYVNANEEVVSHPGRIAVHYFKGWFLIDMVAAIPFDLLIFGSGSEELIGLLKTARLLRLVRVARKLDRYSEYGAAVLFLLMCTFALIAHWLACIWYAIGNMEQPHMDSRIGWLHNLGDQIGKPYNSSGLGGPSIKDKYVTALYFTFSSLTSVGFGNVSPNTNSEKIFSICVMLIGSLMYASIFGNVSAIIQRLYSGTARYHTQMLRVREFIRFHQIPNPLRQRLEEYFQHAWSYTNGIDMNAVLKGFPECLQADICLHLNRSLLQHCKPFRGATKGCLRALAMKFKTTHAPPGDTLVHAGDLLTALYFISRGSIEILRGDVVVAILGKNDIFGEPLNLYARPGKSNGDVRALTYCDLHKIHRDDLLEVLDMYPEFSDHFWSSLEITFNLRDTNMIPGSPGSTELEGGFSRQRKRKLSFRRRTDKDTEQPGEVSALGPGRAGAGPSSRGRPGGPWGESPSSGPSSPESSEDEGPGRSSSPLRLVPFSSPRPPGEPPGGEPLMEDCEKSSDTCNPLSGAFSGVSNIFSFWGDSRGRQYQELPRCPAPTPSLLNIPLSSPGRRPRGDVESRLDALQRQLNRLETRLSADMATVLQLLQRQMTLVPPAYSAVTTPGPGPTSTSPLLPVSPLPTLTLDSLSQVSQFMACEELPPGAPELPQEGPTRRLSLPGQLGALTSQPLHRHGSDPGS
Summary of the method: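 Thallium flux as potassium surrogate: FluxOR II dye loaded 1 h at room temperature into hERG-expressing U2OS cells, then stimulus buffer added after 10 min. Kinetic 480 nm excitation/540 nm emission read, 2 min.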

[11] = target: Cytochrome P450 3A4 (Homo sapiens) (UniProt P08684); assay: Cytochrome P450 Family 3 Subfamily A Member 4 (CYP3A4) small molecule antagonists: luciferase reporter qHTS assay (AID 1671201); further: nearly all actives have a fitted effect of over 50% in size; further: potency means the concentration at half of the fitted maximal effect
Sequence of Cytochrome P450 3A4 (Homo sapiens) (P08684 whole entry, looked up): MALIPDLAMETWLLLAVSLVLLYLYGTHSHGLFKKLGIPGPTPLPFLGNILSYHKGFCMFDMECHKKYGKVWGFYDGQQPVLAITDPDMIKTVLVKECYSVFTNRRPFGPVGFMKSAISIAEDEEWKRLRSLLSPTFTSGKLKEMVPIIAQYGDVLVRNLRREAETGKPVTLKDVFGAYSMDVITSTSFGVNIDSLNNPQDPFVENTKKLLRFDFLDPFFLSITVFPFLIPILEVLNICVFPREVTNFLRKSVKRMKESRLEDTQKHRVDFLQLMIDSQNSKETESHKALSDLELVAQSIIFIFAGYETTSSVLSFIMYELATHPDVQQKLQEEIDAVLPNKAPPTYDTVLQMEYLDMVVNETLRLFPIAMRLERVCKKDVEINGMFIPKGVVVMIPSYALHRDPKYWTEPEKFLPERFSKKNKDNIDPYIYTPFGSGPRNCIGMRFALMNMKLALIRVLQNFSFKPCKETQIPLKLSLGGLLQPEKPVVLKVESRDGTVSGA
Summary of the method: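 Recombinant human CYP3A4 converts a proluciferin substrate to luciferin over 1 h at room temperature after NADPH regeneration solution is added (compound preincubated 10 min); detection reagent stops reaction, luminescence read 20 min later as relative units.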

[12] = target: Nuclear receptor subfamily 1 group I member 2 (Rattus norvegicus) (UniProt Q9R1A7); assay: Rat pregnane X receptor (rPXR) activation by small molecules, qHTS assay (AID 1346983); details: rPXR luciferase reporter cells, One-Glo luminescence, 24 h; max activation: stronger effect = higher value; further: nearly all actives have a fitted effect of over 20% in size
Sequence of Nuclear receptor subfamily 1 group I member 2 (Rattus norvegicus) (Q9R1A7 whole entry, looked up): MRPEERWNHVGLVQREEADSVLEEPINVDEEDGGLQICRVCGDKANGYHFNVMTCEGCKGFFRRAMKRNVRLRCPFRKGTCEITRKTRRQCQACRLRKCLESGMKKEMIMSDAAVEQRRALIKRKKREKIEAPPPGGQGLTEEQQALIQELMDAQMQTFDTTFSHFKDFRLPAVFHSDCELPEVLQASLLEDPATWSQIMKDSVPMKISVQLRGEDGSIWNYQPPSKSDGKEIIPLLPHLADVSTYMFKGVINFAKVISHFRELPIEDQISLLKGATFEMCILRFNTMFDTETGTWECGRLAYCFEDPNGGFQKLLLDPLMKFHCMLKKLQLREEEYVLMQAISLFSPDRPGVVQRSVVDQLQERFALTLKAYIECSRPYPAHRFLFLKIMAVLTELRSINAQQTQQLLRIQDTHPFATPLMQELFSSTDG
Summary of the method: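 Cell-based rPXR luciferase reporter assay, 2,000 cells per well, rested 5hr at 37 C before compound addition in DMSO, then 24 hr at 37 C. One-Glo reagent was added and luminescence read after 30 min at room temperature.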
On the % scale 0 is the no-effect control and ±100 the full control effect.

COc1ccc(Nc2ccc(OC)cc2)cc1
inactive: Potency [1] | Potency [2] | outcome [3] | Potency [4] | Potency [10]
active: Potency [5] 24.8 µM | Potency [6] 36.2 µM | Potency [7] 2.29 µM | Potency [8] 16.2 µM | Potency [9] 18.2 µM | Potency [11] 18.2 µM

CCCCCCCCOC(=O)CCCCCCCCC(=O)OCCCCCCCC
inactive: Potency [1] | Potency [2] | outcome [3] | Potency [4] | Potency [5] | Potency [6] | Potency [7] | Potency [8] | Potency [9] | Potency [10] | Potency [11]

Cc1cn([C@@H]2O[C@H](CO)[C@@H](O)[C@@H]2F)c(=O)[nH]c1=O
inactive: Potency [1] | Potency [2] | outcome [3] | Potency [4] | Potency [5] | Potency [6] | Potency [7] | Potency [9] | Potency [10] | Potency [11]

CCC/C=C/CO
inactive: Potency [1] | Potency [2] | outcome [3] | Potency [4] | Potency [5] | Potency [6] | Potency [7] | Potency [9] | Potency [10] | Potency [11]

CCCCCCCCCC/C=C/C#N
inactive: Potency [1] | Potency [2] | outcome [3] | Potency [4] | Potency [5] | Potency [7] | Potency [8] | Potency [10] | Potency [11]

CC(C)(C)c1ccc(OC(=O)c2ccccc2O)cc1
active: Potency [8] 31.7 µM | Potency [9] 39.9 µM
inactive: Potency [1] | Potency [2] | outcome [3] | Potency [4] | Potency [6] | Potency [7] | Potency [10] | Potency [11]

C=O
inactive: Potency [1] | Potency [2] | outcome [3] | Potency [4] | max activation [12] -2.05% | Potency [10]

CC(C)C(=O)OC/C=C/c1ccccc1
active: Potency [7] 39.9 µM | Potency [8] 35.6 µM
inactive: Potency [1] | Potency [2] | outcome [3] | Potency [4] | Potency [5] | Potency [10] | Potency [11]

CCCCCCCCCC#N
inactive: Potency [1] | Potency [2] | outcome [3] | Potency [4] | Potency [6] | Potency [7] | Potency [8] | Potency [10] | Potency [11]

CCCCCCC
inactive: Potency [1] | Potency [2] | outcome [3] | Potency [4] | Potency [5] | Potency [6] | Potency [9] | Potency [10] | Potency [11]

CC(C)(CO)[C@@H](O)C(=O)NCCC(=O)O
inactive: Potency [1] | Potency [2] | outcome [3] | Potency [4] | Potency [5] | Potency [7] | Potency [11]

Cc1ccc(C(C)C)cc1O
active: Potency [7] 1.78 µM | Potency [9] 22.4 µM
inactive: Potency [1] | Potency [2] | outcome [3] | Potency [4] | Potency [5] | Potency [10]

CCOc1ccccc1N
active: Potency [7] 22.3 µM | Potency [9] 19.9 µM | Potency [10] 21.7 µM | Potency [11] 15.8 µM
inactive: Potency [1] | Potency [2] | outcome [3] | Potency [4] | Potency [5]

O=C1C=CC(=O)O1
inactive: Potency [1] | Potency [2] | outcome [3] | Potency [4] | Potency [5] | Potency [7] | Potency [8] | Potency [9] | Potency [10] | Potency [11]

C=CC1CO1 (centres undefined)
inactive: Potency [1] | Potency [2] | outcome [3] | Potency [4] | Potency [5] | Potency [7] | Potency [8] | Potency [10] | Potency [11]

CCOC(=O)C(Br)c1ccccc1 (centres undefined)
inactive: Potency [1] | Potency [2] | outcome [3] | Potency [4] | Potency [5] | Potency [6] | Potency [10] | Potency [11]

CC/C=C\CCOC(=O)C(C)C
inactive: Potency [1] | Potency [2] | outcome [3] | Potency [4] | Potency [5] | Potency [7] | Potency [9] | Potency [10]

CN1CCC[C@@H]1Cc1c[nH]c2ccc(CCS(=O)(=O)c3ccccc3)cc12
inactive: Potency [1] | Potency [2] | outcome [3] | Potency [4] | max activation [12] 0.279% | Potency [7] | Potency [9]
active: Potency [6] 13.8 µM

CC1CN(c2ccccc2)NC1=O (centres undefined)
active: Potency [5] 54.5 µM | Potency [7] 12.6 µM | Potency [9] 22.4 µM
inactive: Potency [1] | Potency [2] | outcome [3] | Potency [4] | Potency [10]

CCOc1ccc2nc(N)sc2c1
inactive: Potency [1] | Potency [2] | outcome [3] | Potency [4]
active: Potency [5] 17.1 µM | Potency [7] 22.3 µM | Potency [8] 31.5 µM | Potency [9] 17.7 µM

CC(C)S
inactive: Potency [1] | Potency [2] | outcome [3] | Potency [4] | Potency [5] | Potency [7] | Potency [8] | Potency [9] | Potency [10] | Potency [11]

O=C(O)c1cccc(Cl)c1Cl
inactive: Potency [1] | Potency [2] | outcome [3] | Potency [4] | Potency [5] | Potency [7] | Potency [10] | Potency [11]

Cc1c[nH]c(=S)[nH]c1=O
inactive: Potency [1] | Potency [2] | outcome [3] | Potency [4] | Potency [5] | Potency [10] | Potency [11]
active: Potency [7] 79.9 µM | Potency [9] 63.5 µM
